Experimental data as given in the supplement of paper PMC4840960.
± gives the standard deviation of the averaged measurements.

Tested on: E18 rat cortical neuron-glia co-culture
Assay: fiber score / MBP score (myelination specific beyond OL differentiation) (ratio); higher = more myelination-specific MBP alignment
Settings: 1 µM; treatment time: 8 days (DIV5-DIV13)
In short: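 Fiber score divided by MBP score is the read-out; fiber score is continuous MBP fiber length per Olig2+ nucleus, and MBP score is thresholded MBP area × intensity per Olig2+ nucleus. Primary E18 rat cortical co-cultures were dissociated with papain and seeded at 20,000 cells/well on poly-d-lysine/laminin 96-well plates. Library compounds at 1 or 5 µM were given in myelination medium from DIV5 to DIV13, after which cells were fixed in 4 % paraformaldehyde, immunostained for MBP and Olig2 with DAPI, and imaged in four 10X fields per well in duplicate wells.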

| Structure (SMILES) | fiber score / MBP score |
| --- | --- |
| CCCCC(=O)O[C@H]1CC[C@H]2[C@@H]3CCc4cc(O)ccc4[C@H]3CC[C@]12C [Estradiol valerate] | 1.07 |
| CN(C)CCC=C1c2ccccc2COc2ccccc21 [Doxepin] | 0.859 ± 0.061 |
| NC(=O)c1cccnc1 [Niacinamide] | 0.96 |
| COc1cc(C[C@@H](CO)[C@H](CO)Cc2ccc(O)c(OC)c2)ccc1O [Secoisolariciresinol] | 0.879 |
| CCCc1c(OCCCCc2nnn[nH]2)ccc(C(C)=O)c1O | 0.683 |
| O=C(c1ccc(F)cc1)C1CCN(CCn2c(=S)[nH]c3ccccc3c2=O)CC1 [Altanserin] | 0.994 |
| Nc1ccc2cn[nH]c2c1 [6-Aminoindazole] | 0.529 |
| C[C@@H]1C[C@H]2[C@@H]3CCC4=CC(=O)C=C[C@]4(C)[C@@]3(F)[C@@H](O)C[C@]2(C)[C@H]1C(=O)CO [Desoximetasone] | 0.95 |
| O=C1CC2(CCCC2)CC(=O)N1CCNCC1COc2ccccc2O1 (stereo not given) [Binospirone] | 0.768 |
| N[C@@H]1CONC1=O [Cycloserine] | 0.562 ± 0.18 |
| CCOc1ccc2ccccc2c1C(=O)N[C@@H]1C(=O)N2[C@@H]1SC(C)(C)[C@@H]2C(=O)O [Nafcillin] | 1.25 |
| N#Cc1ccc(C(c2ccc(C#N)cc2)n2cncn2)cc1 [letrozole] | 0.937 |
| CCCCN1CCCCC1C(=O)Nc1c(C)cccc1C (stereo not given) [Bupivacaine] | 0.752 |
| CC(C)[N+](C)(CCOC(=O)C1c2ccccc2Oc2ccccc21)C(C)C [Propantheline] | 0.889 |
| CN1CCC(=C2c3ccccc3CCc3sccc32)CC1 [Pizotyline] | 0.579 |
